Among the data in paper PMC7862700, “An all-to-all approach to the identification of sequence-specific readers for epigenetic DNA modifications on cytosine” are binding signal values, retold here.

What all share (assay): DAPPL (digital affinity profiling via proximity ligation, sequencing); 10 mM Tris-HCl pH 7.5, 50 mM NaCl, 1 mM DTT, 4% glycerol, room temperature, 30 min; GST-TFs on glutathione beads, 16-mer random dsDNA library, 0.1% formaldehyde crosslink after washing; high values mean tight binding
What all share (settings): protein: recombinant; tags: N-terminal GST; dsDNA, one strand shown

For one assay, the target named is T1, ERF (Homo sapiens, UniProt P50548 1-548).
T1 sequence: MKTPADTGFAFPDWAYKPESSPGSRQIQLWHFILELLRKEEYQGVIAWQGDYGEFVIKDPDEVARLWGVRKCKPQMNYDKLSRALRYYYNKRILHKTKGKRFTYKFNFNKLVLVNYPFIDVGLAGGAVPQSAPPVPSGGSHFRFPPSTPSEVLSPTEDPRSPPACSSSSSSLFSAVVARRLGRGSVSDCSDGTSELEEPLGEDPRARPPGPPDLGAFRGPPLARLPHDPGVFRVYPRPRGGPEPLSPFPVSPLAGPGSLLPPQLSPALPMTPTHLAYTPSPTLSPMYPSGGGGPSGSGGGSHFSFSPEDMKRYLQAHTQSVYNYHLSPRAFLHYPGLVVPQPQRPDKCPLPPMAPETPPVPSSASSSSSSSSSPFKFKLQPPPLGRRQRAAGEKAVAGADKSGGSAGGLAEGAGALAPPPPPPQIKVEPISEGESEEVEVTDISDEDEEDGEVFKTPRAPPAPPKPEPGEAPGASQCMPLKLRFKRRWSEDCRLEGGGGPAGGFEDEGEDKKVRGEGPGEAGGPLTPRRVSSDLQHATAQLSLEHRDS
The method in brief: (§1)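 Sequencing on an Illumina NextSeq500 followed washing, crosslinking with 0.1% formaldehyde, proximity ligation (BsaI/T4 ligase, 1 h, 37 °C) and PCR amplification of pools that had been incubated for 30 min at room temperature with 200 nmole of a random double-stranded 16-mer DNA library in Tris/NaCl/DTT/glycerol buffer. Each pool held DNA-barcoded human transcription factors, expressed in yeast as GST fusions and captured on glutathione beads, plus a tag-only sample. Binding signal is a hexamer's read frequency for a factor divided by its frequency in the tag-only sample.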

In a further assay the target is T2, ETV3L (Homo sapiens, UniProt Q6ZN32 1-361).
T2 sequence: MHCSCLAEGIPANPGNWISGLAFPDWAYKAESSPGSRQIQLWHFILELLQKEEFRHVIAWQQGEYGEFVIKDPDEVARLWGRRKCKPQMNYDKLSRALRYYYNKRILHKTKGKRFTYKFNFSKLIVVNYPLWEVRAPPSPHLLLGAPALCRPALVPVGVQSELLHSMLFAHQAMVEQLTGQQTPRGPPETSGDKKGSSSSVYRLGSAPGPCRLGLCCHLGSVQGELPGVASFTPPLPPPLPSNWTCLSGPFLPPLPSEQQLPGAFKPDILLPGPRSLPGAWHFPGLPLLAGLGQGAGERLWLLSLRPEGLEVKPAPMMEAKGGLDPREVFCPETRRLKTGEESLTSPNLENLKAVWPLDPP
Summed up:
as §1

Another assay addresses T3, ETS2 (Homo sapiens, UniProt P15036 1-469).
T3 sequence: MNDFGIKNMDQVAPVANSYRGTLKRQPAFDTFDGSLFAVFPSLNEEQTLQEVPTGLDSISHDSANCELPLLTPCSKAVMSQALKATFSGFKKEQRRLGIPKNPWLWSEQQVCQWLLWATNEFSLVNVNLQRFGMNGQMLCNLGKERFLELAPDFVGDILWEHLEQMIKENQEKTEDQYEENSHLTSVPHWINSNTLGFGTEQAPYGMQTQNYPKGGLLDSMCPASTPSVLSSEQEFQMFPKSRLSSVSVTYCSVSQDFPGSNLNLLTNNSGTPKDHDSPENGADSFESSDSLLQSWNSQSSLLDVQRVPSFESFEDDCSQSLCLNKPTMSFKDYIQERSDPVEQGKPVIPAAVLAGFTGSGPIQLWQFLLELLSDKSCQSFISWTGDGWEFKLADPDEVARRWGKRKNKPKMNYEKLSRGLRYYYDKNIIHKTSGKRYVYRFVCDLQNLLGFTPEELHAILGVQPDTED
Summed up:
as §1

Another assay has as its target T4, SPDEF (Homo sapiens, UniProt O95238 1-335).
T4 sequence: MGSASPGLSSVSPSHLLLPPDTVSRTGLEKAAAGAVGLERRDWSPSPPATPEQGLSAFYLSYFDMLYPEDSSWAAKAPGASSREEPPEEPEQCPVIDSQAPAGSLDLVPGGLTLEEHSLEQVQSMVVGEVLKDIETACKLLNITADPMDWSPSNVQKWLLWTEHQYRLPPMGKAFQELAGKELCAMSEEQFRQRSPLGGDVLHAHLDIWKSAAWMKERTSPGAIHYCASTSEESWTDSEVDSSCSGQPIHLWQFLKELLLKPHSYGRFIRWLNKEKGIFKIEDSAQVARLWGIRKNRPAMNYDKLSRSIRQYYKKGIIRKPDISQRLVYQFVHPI
The method in brief: as §1

The next assay deals with T5, ETV7 (Homo sapiens, UniProt Q9Y603 1-341).
T5 sequence: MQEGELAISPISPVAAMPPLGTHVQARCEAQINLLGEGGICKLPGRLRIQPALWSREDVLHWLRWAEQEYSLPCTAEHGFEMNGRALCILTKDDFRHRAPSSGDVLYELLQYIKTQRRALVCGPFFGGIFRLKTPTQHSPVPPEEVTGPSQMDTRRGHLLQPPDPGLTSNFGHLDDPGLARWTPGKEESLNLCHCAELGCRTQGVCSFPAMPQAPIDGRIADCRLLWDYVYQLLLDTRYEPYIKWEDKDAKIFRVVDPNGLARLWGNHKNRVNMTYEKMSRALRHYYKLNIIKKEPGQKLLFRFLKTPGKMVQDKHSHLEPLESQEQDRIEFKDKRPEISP
The method in brief: as §1

In another assay the target is T6, ELF5 (Homo sapiens, UniProt Q9UKW6-2 1-255).
T6 sequence: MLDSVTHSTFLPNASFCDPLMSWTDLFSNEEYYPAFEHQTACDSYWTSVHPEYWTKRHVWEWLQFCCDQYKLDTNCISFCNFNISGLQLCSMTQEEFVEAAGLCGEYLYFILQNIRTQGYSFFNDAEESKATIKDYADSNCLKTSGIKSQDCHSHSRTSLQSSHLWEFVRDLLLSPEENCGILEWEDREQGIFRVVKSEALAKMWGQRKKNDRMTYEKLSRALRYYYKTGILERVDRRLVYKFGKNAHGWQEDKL
Summed up:
as §1

Another assay addresses T7, ETV3 (Homo sapiens, UniProt P41162-2 1-143).
T7 sequence: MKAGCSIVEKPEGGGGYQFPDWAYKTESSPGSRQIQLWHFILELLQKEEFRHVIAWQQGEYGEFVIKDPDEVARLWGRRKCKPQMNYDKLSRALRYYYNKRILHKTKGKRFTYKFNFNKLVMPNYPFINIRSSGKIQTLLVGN
The method in brief:
as §1

The next assay concerns the target ETV6 (Homo sapiens, UniProt P41212 1-452). The method in brief: as §1

ETV6, sequence (P41212 whole entry): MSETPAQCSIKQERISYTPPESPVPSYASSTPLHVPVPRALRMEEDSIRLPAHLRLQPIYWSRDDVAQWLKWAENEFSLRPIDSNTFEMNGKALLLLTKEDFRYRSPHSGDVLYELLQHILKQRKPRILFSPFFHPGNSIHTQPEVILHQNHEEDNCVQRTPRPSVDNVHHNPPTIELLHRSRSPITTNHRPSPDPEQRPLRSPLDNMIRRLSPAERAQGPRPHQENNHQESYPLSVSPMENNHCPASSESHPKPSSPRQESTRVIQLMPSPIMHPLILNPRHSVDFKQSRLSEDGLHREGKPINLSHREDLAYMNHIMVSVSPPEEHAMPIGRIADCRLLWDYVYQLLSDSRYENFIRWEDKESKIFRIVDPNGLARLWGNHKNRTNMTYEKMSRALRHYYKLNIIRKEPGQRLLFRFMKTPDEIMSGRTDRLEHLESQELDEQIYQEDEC

Take AATATA: the binding signal in the assay with ERF is 1.39 fold enrichment (6-mer frequency, TF over GST control); in the assay with ETV3L, 1.31 fold enrichment (6-mer frequency, TF over GST control); with ETS2, 1.34 fold enrichment (6-mer frequency, TF over GST control); with SPDEF it was 1.23 fold enrichment (6-mer frequency, TF over GST control); with ETV7 it was 1.36 fold enrichment (6-mer frequency, TF over GST control); in the assay with ELF5 it was 1.33 fold enrichment (6-mer frequency, TF over GST control). The binding signal in the assay with ETV3 was 1.35 fold enrichment (6-mer frequency, TF over GST control); with ETV6, 1.36 fold enrichment (6-mer frequency, TF over GST control).

For GCGGAA, the binding signal was 1.19 fold enrichment (6-mer frequency, TF over GST control) with ERF; 1.29 fold enrichment (6-mer frequency, TF over GST control) in the assay with ETV3L; 1.42 fold enrichment (6-mer frequency, TF over GST control) with ETS2; 1.22 fold enrichment (6-mer frequency, TF over GST control) with SPDEF; 1.26 fold enrichment (6-mer frequency, TF over GST control) in the assay with ETV7; 1.67 fold enrichment (6-mer frequency, TF over GST control) with ELF5. Further, the binding signal with ETV3 was 1.55 fold enrichment (6-mer frequency, TF over GST control); with ETV6, 1.58 fold enrichment (6-mer frequency, TF over GST control).

Consider CTCCTG, for which the binding signal with ERF is 1.49 fold enrichment (6-mer frequency, TF over GST control); with ETV3L it was 1.72 fold enrichment (6-mer frequency, TF over GST control); in the assay with ETS2, 1.86 fold enrichment (6-mer frequency, TF over GST control); with SPDEF it was 1.6 fold enrichment (6-mer frequency, TF over GST control); with ETV7 it was 1.64 fold enrichment (6-mer frequency, TF over GST control); with ELF5 it was 1.6 fold enrichment (6-mer frequency, TF over GST control). In addition, the binding signal in the assay with ETV3 is 1.43 fold enrichment (6-mer frequency, TF over GST control); with ETV6 it was 1.59 fold enrichment (6-mer frequency, TF over GST control).

Turning to CATTAC, the binding signal with ERF is 1.09 fold enrichment (6-mer frequency, TF over GST control); with ETV3L it was 1.14 fold enrichment (6-mer frequency, TF over GST control); in the assay with ETS2, 1.23 fold enrichment (6-mer frequency, TF over GST control); with SPDEF, 1.14 fold enrichment (6-mer frequency, TF over GST control); in the assay with ETV7, 1.03 fold enrichment (6-mer frequency, TF over GST control); with ELF5, 1.1 fold enrichment (6-mer frequency, TF over GST control). Besides, the binding signal in the assay with ETV3 was 1.13 fold enrichment (6-mer frequency, TF over GST control); with ETV6, 1.11 fold enrichment (6-mer frequency, TF over GST control).

Consider CCCCGG, for which the binding signal with ERF was 1.34 fold enrichment (6-mer frequency, TF over GST control); with ETV3L, 1.24 fold enrichment (6-mer frequency, TF over GST control); with ETS2, 1.17 fold enrichment (6-mer frequency, TF over GST control); in the assay with SPDEF it was 1.28 fold enrichment (6-mer frequency, TF over GST control); with ETV7 it was 1.18 fold enrichment (6-mer frequency, TF over GST control); with ELF5, 1.3 fold enrichment (6-mer frequency, TF over GST control). Also, the binding signal in the assay with ETV3 is 1.43 fold enrichment (6-mer frequency, TF over GST control); in the assay with ETV6, 1.21 fold enrichment (6-mer frequency, TF over GST control).

Take CCCTCA: the binding signal with ERF is 1.18 fold enrichment (6-mer frequency, TF over GST control); with ETV3L, 1.18 fold enrichment (6-mer frequency, TF over GST control); with ETS2, 1.14 fold enrichment (6-mer frequency, TF over GST control); in the assay with SPDEF it was 1.2 fold enrichment (6-mer frequency, TF over GST control); with ETV7 it was 1.07 fold enrichment (6-mer frequency, TF over GST control); with ELF5, 1.14 fold enrichment (6-mer frequency, TF over GST control). In addition, the binding signal in the assay with ETV3 was 1.12 fold enrichment (6-mer frequency, TF over GST control); with ETV6, 1.09 fold enrichment (6-mer frequency, TF over GST control).

With CCTTCA, the binding signal with ERF was 1.42 fold enrichment (6-mer frequency, TF over GST control); in the assay with ETV3L it was 1.21 fold enrichment (6-mer frequency, TF over GST control); with ETS2, 1.38 fold enrichment (6-mer frequency, TF over GST control); with SPDEF, 1.48 fold enrichment (6-mer frequency, TF over GST control); in the assay with ETV7 it was 1.26 fold enrichment (6-mer frequency, TF over GST control); with ELF5, 1.56 fold enrichment (6-mer frequency, TF over GST control). Further, the binding signal in the assay with ETV3 is 1.46 fold enrichment (6-mer frequency, TF over GST control); in the assay with ETV6 it was 1.5 fold enrichment (6-mer frequency, TF over GST control).

Regarding TGTATA, the binding signal is 1.24 fold enrichment (6-mer frequency, TF over GST control) in the assay with ERF; 1.11 fold enrichment (6-mer frequency, TF over GST control) in the assay with ETV3L; 1.1 fold enrichment (6-mer frequency, TF over GST control) with ETS2; 1.24 fold enrichment (6-mer frequency, TF over GST control) with SPDEF; 1.09 fold enrichment (6-mer frequency, TF over GST control) in the assay with ETV7; 1.11 fold enrichment (6-mer frequency, TF over GST control) with ELF5. Further, the binding signal in the assay with ETV3 is 1.04 fold enrichment (6-mer frequency, TF over GST control); with ETV6, 1.04 fold enrichment (6-mer frequency, TF over GST control).
